According to PubChem BioAssay AID924 (National Center for Advancing Translational Sciences (NCATS), 2007):
Hit rate of the full screen: of about 130,000 compounds, about 1,200 (0.92%) were called active. About 3% were inconclusive and are not listed. Shown is part of a subset that was picked to be rich in actives. Values without a mark were called inactive. The call rests on the fitted dose curve; in most records, active means well fitted cell-killing curve with a large enough effect; inconclusive means small, poorly fitted or top-dose-only effect; inactive means no such curve, though single readings can be large or run the other way.

Assay: qHTS Screen for Compounds that Selectively Target Cancer Cells with p53 Mutations: Cytotoxicity of p53ts Cells at the Permissive Temperature; further: nearly all actives have a fitted effect of over 55% in size;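 on activity change, negative = cytotoxicity: 0% = DMSO and -100% = full killing by reference compound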
Conditions: H1299-p53A138V at 32C, ATP luminescence viability, 24 h; series mostly up to 46.1 µM; activity change, negative = cytotoxicity: at the top concentration
Procedure, shortened: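 H1299-p53 A138V cells (temperature-sensitive p53) exposed 24 h to up to 46 uM compound at 32C, where p53 is wild-type in conformation. Viability read as ATP luminescence and normalised to DMSO and 100 uM tamoxifen. AC50 fitted with the Hill equation.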
Potency means the concentration at half of the fitted maximal effect.

Row | SMILES | activity change, negative = cytotoxicity | Potency
1 | O=C(Nc1ccccc1Cl)N1CCC(CN2CCCCC2)CC1 | 8% | 
2 | CCN(CC)c1ccc(NC(=O)CN2CCN(CC(=O)Nc3ccc(Cl)cc3)CC2)cc1 | -4.64% | 
3 | COc1cn(CC(=O)Nc2cccc(C)c2C)c(CN2CCCCC2)cc1=O | -3.44% | 
4 | CCc1ccc2ncc3c(-c4ccc(C)cc4)nn(CC(=O)NCc4ccccc4)c3c2c1 | -5.08% | 
5 | Cc1ccc(NC(=O)c2nc(S(=O)(=O)Cc3cccc(C)c3)ncc2Cl)cc1 |  | 17.8 µM (active)
6 | CCn1c(CN2CCC(C)CC2)nc2cc(NC(=O)c3ccccc3[N+](=O)[O-])ccc21 | 2.93% | 
7 | C/C(=C\C(=O)c1ccccc1)Nc1cccc(O)c1 |  | 10 µM (active)
8 | Cc1ccc(-c2nc(S(=O)(=O)c3ccc(C)cc3)c(N3CCCCCC3)o2)cc1 | 8.12% | 
9 | Cc1nc2nc(SCC(=O)NC3CCC(C)CC3)nn2c(C)c1Cc1ccccc1Cl (stereo unspecified) | 29.1% | 
10 | O=C(Nc1cc(C(F)(F)F)ccc1Cl)c1ccc2c(c1)CCN2S(=O)(=O)c1ccccc1 | 4.42% | 
11 | CCN1CCN(Cc2c(O)ccc3oc(C)c(C(=O)Nc4ccc(C)cc4C)c23)CC1 | 9.54% | 
12 | CCOC(=O)c1ccc(NC(=O)c2nc(SCc3ccc(F)cc3)ncc2Cl)cc1 | -4.24% | 
13 | O=c1oc2cc(O)ccc2cc1-c1ccc(F)cc1 | -2.7% | 
14 | Cc1cc(C)c(NC(=O)CCc2c(C)nc3c(c(C)nn3C(C)(C)C)c2C)c(C)c1 | 7.76% | 
15 | O=C1Nc2c(Br)cc(Br)cc2C1(O)N1CCOCC1 (stereo unspecified) |  | 12.6 µM (active)
16 | CCOc1ccc(NC(=O)c2ncoc2-c2ccco2)cc1 |  | 12.6 µM (active)
17 | COc1ccccc1N1CCN(C2C(=O)c3ccccc3N2C(C)=O)CC1 (stereo unspecified) | 13.8% | 
18 | COc1ccc2nc(Nc3nc4cc5c(cc4s3)OCCO5)sc2c1 | -17.9% | 
19 | Cc1cccc(N2CCN(C(=O)CCn3c(=O)c4cccn4c4cccnc43)CC2C)c1 (stereo unspecified) | 3.1% | 
20 | CCOc1ccc(N(Cc2ccccc2)C(=O)c2nc(SCC)ncc2Cl)cc1 | 4.15% | 
21 | Cc1ccccc1N1CC(c2nc3ccccc3[nH]2)CC1=O (stereo unspecified) | 8.66% | 
22 | CCCCn1c(=N)c(S(=O)(=O)c2ccccc2)cc2c(=O)n3cccc(C)c3nc21 | -0.99% | 
23 | CC(C)c1ccc(NC(=O)c2ccc3c(O)c(S(=O)(=O)c4ccccc4)c(=O)[nH]c3c2)cc1 |  | 12.6 µM (active)
24 | COc1ccc(-c2ccc(=O)n(CC(=O)Nc3ccc(Br)cc3F)n2)cc1 | -22.2% | 
25 | O=C(CN1C(=O)c2cccnc2Oc2ccc(Cl)cc21)NCCc1ccccc1 | -3.47% | 
26 | Cc1cc(Cl)ccc1NC(=O)Cc1ccc(NC(=O)N2CCCCc3ccccc32)cc1 | 4.61% | 

Row | SMILES | activity change, negative = cytotoxicity | Potency
27 | CC(=O)c1cccc(Nc2ccc3cc(S(=O)(=O)N4CCC(C)CC4)ccc3n2)c1 | 19.8% | 
28 | Cc1ccc(S(=O)(=O)/N=C(/Nc2ccccn2)c2ccc(Cl)cc2)cc1 | -19.2% | 
29 | O=C(Cn1c(=O)nc(-c2ccccc2)c2cc(Cl)ccc21)NCc1ccc(Cl)cc1 |  | 10 µM (active)
30 | CN(c1nc2ccccc2n2c(-c3ccco3)nnc12)S(=O)(=O)c1ccccc1 | 6.38% | 
31 | CCN1CCC(N(Cc2ccc(F)cc2)C(=O)Nc2cc(C)ccc2C)CC1 | -2.24% | 
32 | Cn1c(COc2ccccc2C(C)(C)C)nc2ccccc21 | -23.2% | 
33 | CCOc1ccc(NC(=O)CN(Cc2ccccc2)S(=O)(=O)c2ccc(Cl)cc2)cc1 | -9.94% | 
34 | CCc1ccc(NC(=O)CN2C(=O)C(c3ccccc3)=NC23CCCCCC3)cc1 | 12.1% | 
35 | CCOc1ccc2oc(=O)cc(CN3CCN(C(=O)c4ccc(F)cc4)CC3)c2c1 | 8.43% | 
36 | CCOc1ccccc1NC(=O)CSc1ncc(S(=O)(=O)c2ccc(C(C)(C)C)cc2)c(=O)[nH]1 | 3.76% | 
37 | CCc1ccc(NC(=O)CN2CCSc3ccc(S(=O)(=O)N4CCCC4)cc32)cc1 | 10.3% | 
38 | COc1cc(NC(=O)c2noc3c2CSc2ccccc2-3)cc(OC)c1OC | -2.69% | 
39 | CCC(=O)N1c2ccccc2CC1C(=O)N1CCN(c2cccc(OC)c2)CC1 (stereo unspecified) | 1.92% | 
40 | CC(=O)c1ccc(NC(=O)c2nc(-c3ccc(C)cc3)n3c2CCCCC3)cc1 | 8.72% | 
41 | CN1C(=O)c2ccccc2Sc2ccc(NC(=O)Cc3ccc(Cl)cc3)cc21 | 32.9% | 
42 | CCc1ccc(CNC(=O)c2cc3cc4ccc(OC)cc4nc3o2)cc1 | 3.47% | 
43 | O=C(Nc1cccnc1)c1ccc2c(c1)OCO2 | -11.3% | 
44 | O=C(Nc1ccc(NC(=O)c2cccs2)cn1)c1ccco1 |  | 6.31 µM (active)
45 | Cc1ccc(Cl)cc1NC(=O)CCS(=O)(=O)c1ccc(Br)s1 | 6.48% | 
46 | COc1ccc(-c2cc3ccc(OCc4nn[nH]n4)cc3oc2=O)cc1 |  | 10 µM (active)
47 | Cc1nn2c(=O)cc(COC(=O)c3cccc(NC(=O)COc4ccccc4Cl)c3)nc2s1 |  | 10 µM (active)
48 | Cc1ccc(CSc2nc3cccnc3n2Cc2ccc(C(=O)NC3CC3)cc2)cc1 |  | 2.24 µM (active)
49 | Cn1c(=O)c(C(=O)Nc2ncccn2)c(O)c2ccccc21 |  | 12.6 µM (active)
50 | COc1ccc(C(CCN(Cc2ccc(OC)c(OC)c2)C(=O)CCl)c2ccccc2)cc1 (stereo unspecified) |  | 5.01 µM (active)
51 | O=C(CSc1oc(-c2ccc(F)cc2)nc1S(=O)(=O)c1ccc(Br)cc1)NC1CCCCC1 | -3.41% | 
52 | CCOc1cc(C2c3c(-c4ccc(Br)cc4)n[nH]c3C(=O)N2c2ccc(Cl)cc2)ccc1O (stereo unspecified) | 14.7% | 

Row | SMILES | activity change, negative = cytotoxicity | Potency
53 | CC(C)n1c(-c2cccs2)nc2ccccc21 | -3.01% | 
54 | O=C(Nc1cccnc1)c1noc2c1CCCCC2 |  | 12.6 µM (active)
55 | COc1ccccc1CNC(=O)C(=O)NCC(c1cccs1)S(=O)(=O)c1cccs1 (stereo unspecified) | -2.8% | 
56 | CCC(CC)c1nnc(NS(=O)(=O)Cc2ccccc2)s1 | 4.53% | 
57 | O=C(Nc1cccc(NC(=O)c2ccc(Br)cc2)c1)c1ccccc1 | -4.77% | 
58 | COc1ccc(Cn2ccnc2SCC(=O)NCc2ccco2)cc1 | -3.47% | 
59 | COc1ccc(OCC(=O)Nc2cccc(C(=O)OCc3cc(=O)n4nc(C)sc4n3)c2)cc1 | -8.09% | 
60 | Cc1[nH]c2ccccc2c1C(c1ccccc1)c1cccs1 (stereo unspecified) | 3.42% | 
61 | COC(=O)c1cc(NC(=O)CCc2c(C)nc3c4c(C)cc(C)nc4nn3c2C)cc(C(=O)OC)c1 | 8.69% | 
62 | COc1ccccc1CNC(=O)Cn1nc(C)c2nn(-c3ccc(Cl)cc3)c(C)c2c1=O | 4.68% | 
63 | CCN(CC)S(=O)(=O)c1cc(C(=O)Nc2ccccn2)ccc1C |  | 10 µM (active)
64 | CCC(C(=O)Nc1cccc(-c2nc3cccnc3s2)c1C)c1ccccc1 (stereo unspecified) | -4.21% | 
65 | CCOC(=O)N1CCc2c(sc(NCc3cccc(F)c3)c2C(=O)Nc2ccccc2OCC)C1 | 19.6% | 
66 | COc1ccccc1CN1CCC(CNC(=O)c2cnn(-c3ccccc3Cl)c2C2CCN(C(=O)OC(C)(C)C)CC2)CC1 | 1.28% | 
67 | Cc1ccsc1C(=O)OCC(=O)c1cc2ccccc2o1 | -15.9% | 
68 | Cc1ccc(C(=O)N2CCCCCC2)cc1Br | 4.16% | 
69 | Cc1c(Cl)cccc1NC(=O)c1noc2c1CCCC2 | -24.1% | 
70 | CC(=O)Nc1ccc(NC(=O)c2cc3sccc3n2Cc2ccc(F)cc2)cc1 | -24.9% | 
71 | O=C(CCc1cn(Cc2ccc(F)cc2)c2ccccc12)NC1CCCCC1 | 1.41% | 
72 | COc1cc(NC(=O)CCn2nc(C)cc2C)cc(OC)c1OC | -3.71% | 
73 | CCC1(C)CC(=O)c2c(ccc3oc(C(=O)Nc4ccc(C(C)=O)cc4)c(C)c23)O1 (stereo unspecified) | -8.14% | 
74 | CCCCS(=O)(=O)c1oc(-c2cccs2)nc1S(=O)(=O)c1ccccc1 |  | 17.8 µM (active)
75 | Fc1ccc2nc(N3CCCCC3)sc2c1 | -9.36% | 
76 | Cc1cccc(-n2ncc3c(N4CCc5ccccc54)ncnc32)c1 | -4.6% | 
77 | Cc1nn(CC(=O)N2CCN(c3cccc(C(F)(F)F)c3)CC2)c(=O)c2cc3sccc3n12 | -3.21% | 
78 | CCSc1ncc(Cl)c(C(=O)Nc2cc(C)ccc2C)n1 | 12.7% | 

Row | SMILES | activity change, negative = cytotoxicity | Potency
79 | CCc1ccc2oc(-c3ccc(N)cc3)nc2c1 |  | 7.94 µM (active)
80 | Cc1nn2c(=O)cc(COC(=O)c3ccccc3NC(=O)COc3ccccc3C)nc2s1 | -2.82% | 
81 | COc1ccc(S(=O)(=O)NCC(c2ccc(N(C)C)cc2)N2CCc3ccccc32)cc1OC (stereo unspecified) | -1.28% | 
82 | CCOc1ccc(CNCCSc2nnnn2C)cc1 | -5.3% | 
83 | COc1ccc(CCNC(=O)c2cc(-c3ccc4c(c3)OCO4)on2)cc1OC | -7.31% | 
84 | CCN(CC)S(=O)(=O)c1cccc(C(=O)Nc2ccccc2)c1 | -19.7% | 
85 | C/C(=C\C(=O)c1cccnc1)Nc1ccc(C)c(C)c1 | -22.1% | 
86 | CCOC(=O)c1cccc(NS(=O)(=O)c2cc(-c3cnc(C)o3)ccc2OC)c1 | 8.04% | 
87 | Cc1sc2ncn(CC(=O)N3CCN(c4ccc(F)cc4)CC3)c(=O)c2c1S(=O)(=O)N1CCN(c2ncccn2)CC1 | 20.4% | 
88 | Cc1cc(/C=N/n2cnnc2)c(C)n1-c1cccc(C(=O)O)c1 | -3.07% | 
89 | COc1c(Cl)cc(C(=O)N(Cc2ccccc2F)C2CCS(=O)(=O)C2)cc1Cl (stereo unspecified) | 0.249% | 
90 | COc1ccc(-n2ncc3c(N4CCCc5ccccc54)ncnc32)cc1 |  | 10 µM (active)
91 | COc1ccc(CNC(=O)c2ccc(NC(=O)N3CC4CCCN4c4ccccc43)cc2)cc1 (stereo unspecified) | -3.58% | 
92 | COc1ccccc1NC(=O)C(=O)c1cc(C)n(-c2ccccc2F)c1C | 1.04% | 
93 | CSc1oc(-c2cccs2)nc1S(=O)(=O)c1ccc(Br)cc1 | 14.3% | 
94 | CCOc1ccc(-c2nonc2NC(=O)c2oc3ccc(C)cc3c2C)cc1OCC | -3.06% | 
95 | CCOc1ccc(-c2nnc(-c3ccco3)o2)cc1 |  | 10 µM (active)
96 | CCNC(=O)c1cc2n(n1)CCCN(Cc1ccc(C)cc1)C2=O | 4.64% | 
97 | Cc1ccc(S(=O)(=O)c2nc(-c3ccco3)oc2SCC(=O)Nc2ccc(F)cc2)cc1 | -9.87% | 
98 | Cc1c(C(=O)NCc2ccccc2Br)oc2ccc3c(c12)C(=O)CC(C)(C)O3 |  | 12.6 µM (active)
99 | CCc1ccc(CNC(=O)C2CCN(c3nn4cc(-c5ccc(F)cc5)nc4s3)CC2)cc1 | -3.23% | 
100 | O=C1CCCc2cc(S(=O)(=O)N3CCCC(C(=O)NCc4ccccc4)C3)ccc2N1 (stereo unspecified) | -8.7% | 
101 | CC(=O)c1cccc(NC(=O)c2nc(-c3ccccc3)n(-c3cccc(C)c3)n2)c1 | 4.4% | 
